# Hits are enriched below; roughly 2.5% of the tested compounds scored in any of these assays.
# Cruzain Triton: qHTS Assay for Promiscuous and Specific Inhibitors of Cruzain (with detergent); Cruzipain (Trypanosoma cruzi), P25779; hit rate 0.43% among 200,000; Potency, µM, hits mostly inhibitors; purified cruzain, Z-FR-AMC fluorescence, 0.01% Triton; note: nearly all actives have a fitted effect of over 40% in size
# Target sequence (P25779 123-467 limits assumed): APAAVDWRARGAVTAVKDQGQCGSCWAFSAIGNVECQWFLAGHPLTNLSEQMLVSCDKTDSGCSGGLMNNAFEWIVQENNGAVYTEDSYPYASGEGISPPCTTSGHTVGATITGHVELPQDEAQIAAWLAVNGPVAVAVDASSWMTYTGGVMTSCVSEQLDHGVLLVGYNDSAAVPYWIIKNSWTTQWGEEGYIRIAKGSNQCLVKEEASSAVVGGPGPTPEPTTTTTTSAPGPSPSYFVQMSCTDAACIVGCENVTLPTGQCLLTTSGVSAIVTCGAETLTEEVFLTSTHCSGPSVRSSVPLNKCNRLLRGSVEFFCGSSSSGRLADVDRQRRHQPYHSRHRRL
#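 Sodium acetate buffer (100 mM, pH 5.5) containing 5 mM DTT and 0.01% Triton X-100 hosted 1.5 nM cruzain and test compound for 15 min at room temperature. Cleavage of 2 uM Z-FR-AMC was then tracked by fluorescence.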
# Cruzain inh noDet: qHTS Assay for Promiscuous and Specific Inhibitors of Cruzain (without detergent); hit rate 2.3% among 200,000; AID 1476, 2009; purified cruzain, Z-FR-AMC fluorescence, no detergent; Potency, µM, usual class: inhibitors; note: nearly all actives have a fitted effect of over 40% in size
#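 Purified cruzain at 1.5 nM, pre-incubated 15 min with compound at room temperature in 100 mM sodium acetate pH 5.5, 5 mM DTT, 0.00005% Triton X-100. Reaction started with 2 uM Z-FR-AMC; AMC fluorescence increase over 60 s gives rate.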
# A number is an active result; . = inactive; ? = inconclusive. Calls come from the whole dose curve; as a rule, active = well fitted curve in the direction sought with a large enough effect; inconclusive = small, poorly fitted or top-dose-only effect, or another doubt; inactive = no such curve, though single readings can be large; an effect the other way counts as inactive or inconclusive.
SMILES,Cruzain Triton,Cruzain inh noDet
COc1cc(Cl)c(C)cc1NC(=O)c1cc(CN2CCOCC2)on1,.,.
COc1cc(/C=C2/N=C(C3CCCCC3)OC2=O)cc(OC)c1OC,2.51µM,2.51µM
COc1ccc(N2CCN(S(=O)(=O)c3ccc(Cl)c(C(F)(F)F)c3)CC2)cc1,.,16µM
CCOc1ccc(S(=O)(=O)NCC(c2ccc(N(C)C)cc2)N2CCCC2)cc1 (stereo unspecified),.,.
Cc1ccc(NC(=O)CN2C(=O)C(c3ccc(C)cc3)=NC23CCCCCC3)cc1,.,?
COc1ccccc1/C=C/C1=NC(=C\C=C/c2ccccc2)/C(=O)O1,.,25µM
COc1ccc(Cl)cc1NC(=O)c1nc(S(C)(=O)=O)ncc1N(Cc1ccc(C)cc1)Cc1ccco1,.,?
CC(=O)c1cc(-c2ccc(F)cc2)n(CCC(=O)Nc2nc3c(C)cccc3s2)c1C,.,.
COc1ccc(-c2noc(CSc3nnc(-c4ccncc4)n3-c3ccc(C)c(C)c3)n2)cc1,.,.
C[C@@]1([C@@H](NC(=O)c2cccs2)c2ccc(-c3ccccc3)cc2)C[C@H]1C1CCCCC1,.,7.9µM
COc1ccc(-c2nnn(CC(=O)c3c[nH]c4ccccc34)n2)cc1OC,.,.
C#CCOCCOCCOCCNc1nc(N2CCN(C(=O)[C@H]([C@@H](C)CC)n3cc(CCCN=C(N)N)nn3)CC2)nc(N2CCN(C(=O)[C@H](CCCCN)n3cc(CCCC)nn3)CC2)n1,25µM,?
Cc1ccc(NC(=O)Cn2nc(C)n3cccc3c2=O)c(C)c1,.,.
COc1ccc(CCNC(=O)c2cc(=O)c3cc(C)c(C)cc3o2)cc1OC,.,.
C[C@@]1(C(NC(=O)c2ccc(-c3ccccc3)cc2)c2ccc(Cl)cc2)C[C@H]1C1CCCCC1 (stereo partly specified),.,?
O=[N+]([O-])c1ccccc1N/N=C\c1ccccc1Cl,.,20µM
CC(C)(C)C1CCc2c(sc(NC(=O)c3cccs3)c2C(N)=O)C1 (stereo unspecified),.,13µM
NC(=S)N=Nc1c(O)[nH]c2cc(F)c(F)cc12,14µM,10µM
O=C(NNc1nc2ccc(Cl)cc2s1)c1cc(-c2cccs2)nc2ccccc12,.,7.9µM
CCOc1ccc(/C=C/C(=O)Nc2ccc(C(N)=O)cc2)cc1OC,.,.
C[C@@H](C(=O)Nc1ccc2ccccc2c1)[C@H]1C[C@]1(C)[C@H](NS(=O)(=O)c1ccc(-c2ccccc2)cc1)c1ccccc1,.,3.2µM
COc1ccc(CCNC(=O)Cn2c(-c3ccc(F)cc3)cc(C(C)=O)c2C)cc1OC,.,.
COc1ccc(Cl)cc1NC(=O)C(=O)N/N=C/c1cc(C)n(-c2ccc(C)cc2)c1C,.,12.6µM
CC(/C=C1\SC(=O)N(CC(=O)Nc2ccc(O)cc2)C1=O)=C\c1ccccc1,.,.
CC(Sc1nnc(NC(=O)c2cc3ccccc3oc2=O)s1)c1ccccc1 (stereo unspecified),.,12.6µM
SMILES,Cruzain Triton,Cruzain inh noDet
CCC(=O)Nc1ccc(C)cc1-c1nc2ccccc2n(C(C)C(=O)Nc2ccccc2CC)c1=O (stereo unspecified),.,.
CC(C)=C[C@H]1[C@@H](COC(=O)c2cc3c(cc2Cl)OCO3)C1(C)C,.,.
Cc1ccc2[nH]c(=O)c3cc(C(=O)N(C)c4ccc(Br)cc4)sc3c2c1,.,.
O=C(Nc1ncc(Cc2ccccc2Cl)s1)c1ccc2c(c1)CC(c1ccccc1)OC2=O (stereo unspecified),.,32µM
COc1ccccc1/C=C/C(=O)c1ccc(Cl)cc1,.,.
O=C(CSc1nc2ccccc2c(=O)n1-c1ccc(Cl)cc1)N/N=C/C=C/c1ccccc1[N+](=O)[O-],.,10µM
Cc1ccc(S(=O)(=O)c2cnc(SCC(=O)Nc3cccc(Cl)c3)nc2N)cc1C,.,.
Nc1ccc2c(c1)C/C(=C/c1ccco1)C2=O,.,?
COc1cc(C(=O)O/N=C2\C=CC(=O)C(C)=C2)cc(OC)c1OC,?,.
Cc1ccc2nc(/C(C#N)=C\c3ccc(Oc4ccc(C(F)(F)F)cc4[N+](=O)[O-])cc3)[nH]c2c1,.,7.9µM
CCC(Sc1ncccc1C(=O)Oc1ccccc1Cl)C(=O)Nc1ccccc1OC (stereo unspecified),.,?
O=C(Nc1ccccc1C(F)(F)F)Nc1cccc2ccccc12,.,25µM
COC(=O)C(Sc1nc(C)cc(C)c1C#N)c1ccccc1 (stereo unspecified),.,.
CN(C)c1ccc(C(CNC(=O)c2ccc(C(C)(C)C)cc2)N2CCOCC2)cc1 (stereo unspecified),.,?
S=C(NCc1ccncc1)Nc1cccc(Cl)c1,.,.
Nc1nc(Cl)nc2c1ncn2[C@@H]1O[C@H](COP(=O)(O)OP(=O)(O)OP(=O)(O)O)[C@H](O)[C@H]1O,.,.
CCCOc1ccc(C(=O)Nc2cccc(NC(=O)c3ccc(Cl)cc3Cl)c2)cc1,.,?
COc1cc(NC(=O)COC(=O)C2CC2)c(C)cc1[N+](=O)[O-],.,.
COc1ccccc1Nc1nn2c(=O)c3ccc(C(=O)NCCC4=CCCCC4)cc3nc2s1,.,.
CC(=O)c1ccc(N2C(=O)N(CC(=O)c3ccc(C)cc3)c3ccccc3S2(=O)=O)cc1,.,?
CC(=O)c1sc(NC(=O)c2cc(-c3ccccc3)nn2-c2ccccc2)nc1C,.,.
COc1ccccc1CNC(=O)CCC1N=C2c3ccccc3N=C(SCc3ccc(C)cc3C)N2C1=O (stereo unspecified),.,.
O=C1CC(c2cccc(Cl)c2Cl)c2cc3c(cc2N1)OCCO3 (stereo unspecified),.,.
COc1cc(C2=N/C(=C\c3ccccc3)C(=O)O2)cc(OC)c1OC,.,.
C/C(=C/CCC(C)[C@H]1CC[C@@]2(C)C3=C(CC[C@]12C)[C@@]1(C)CCC(=O)C(C)(C)[C@@H]1CC3)C(=O)O (stereo partly specified),.,25µM
SMILES,Cruzain Triton,Cruzain inh noDet
O=C(O)c1sc2cc(C(F)(F)F)cnc2c1-c1ccccc1,?,16µM
COc1cccc(-n2cc(C(=O)NCCc3ccc(C)cc3)c3ccccc3c2=O)c1,.,.
Cc1cccc(-n2ncc3c(Nc4ccc(C)c(Cl)c4)ncnc32)c1,.,.
CCCCc1nn2c(=O)cc(COC(=O)CNC(=O)c3ccccc3C)nc2s1,.,.
Cc1nc(NC(=O)c2ccccc2)sc1-c1csc(Nc2ccc(Cl)cc2Cl)n1,.,7.9µM
COc1ccccc1OCC(=O)Nc1cc(-c2ccc(C)cc2)no1,.,.
CCN(CC)c1ccc(CN(C(=O)Cc2coc3ccc(C)cc23)C2CCS(=O)(=O)C2)cc1 (stereo unspecified),.,.
O=C(N/N=C\c1ccc(-c2ccccc2[N+](=O)[O-])o1)C1COc2cc3ccccc3cc2O1 (stereo unspecified),.,7.9µM
Cc1ccccc1-n1c(SCC(=O)N/N=C/C=C/c2ccccc2[N+](=O)[O-])nc2ccccc2c1=O,.,?
COc1ccccc1-c1cc2nc(C)c(CCC(=O)NCc3cccc(Cl)c3)c(C)n2n1,.,?
CC1C(NC(=O)/C(=N/OC(C)(C)C(=O)O)c2csc(N)n2)C(=O)N1S(=O)(=O)O (stereo unspecified),.,.
CSc1ncnc2c1ncn2[C@@H]1O[C@@H](CO)[C@H](O)O[C@@H]1O,.,.
C#CCOCCOCCOCCNc1nc(N2CCN(C(=O)[C@H](C)n3cc(CCCN=C(N)N)nn3)CC2)nc(N2CCN(C(=O)[C@H](CCCCN)n3cc(CCCC)nn3)CC2)n1,.,.
C[C@@H](C(=O)Nc1ccc2ccccc2c1)[C@H]1C[C@]1(C)[C@H](NS(=O)(=O)c1ccc2ccccc2c1)c1ccccc1,.,10µM
Cc1ccc(-c2cc(NC(=O)COc3ccc(Cl)cc3C)on2)cc1,.,10µM
Cc1cccn2c(=O)c3cc(C(=O)NCCc4ccc(S(N)(=O)=O)cc4)n(C)c3nc12,.,?

# Assay outcomes (PubChem)
